In PubChem BioAssay (NCI) one finds growth inhibition data, which are given here for 38 compounds.

Test [1] in a line: NCI Yeast Anticancer Drug Screen. Data for the rad50 strain (AID 155).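 Further: 0% = growth of vehicle-only cultures of the same strain.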 Conditions: S. cerevisiae rad50 strain growth inhibition; at 50.0 µM; hits give high values. The method, boiled down: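 Genetically altered yeast (DNA repair pathway); compound treatment; growth inhibition vs vehicle ctrl.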
Test [2] is described as follows: NCI Yeast Anticancer Drug Screen. Data for the mec2-1 strain (AID 157). The note with it: S. cerevisiae mec2-1 strain, at 50.0 µM, hits give high values. Summed up:
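Growth inhibition is read against vehicle-treated controls after compound exposure of the mec2-1 yeast strain, which is defective in DNA damage repair or cell cycle control.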

Test [3] is described as follows: NCI Yeast Anticancer Drug Screen. Data for the sgs1 mgt1 strain (AID 161).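 Further: 0% = growth of cultures given vehicle only.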 The note with it: S. cerevisiae sgs1 mgt1 strain, at 50.0 µM, hits give high values. The method, boiled down: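 This yeast growth screen uses a strain with defined DNA-repair lesions; compound-treated growth is compared with vehicle-treated growth.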
Test [4] can be described thus: NCI Yeast Anticancer Drug Screen. Data for the cln2 rad14 strain (AID 165).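 Further: 0% = growth equal to vehicle treated cultures.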 The note with it: S. cerevisiae cln2 rad14 strain, at 50.0 µM, hits give high values. Summed up:
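Growth inhibition, relative to vehicle-treated controls, is the read-out. The test organism is a yeast strain with defined genetic alterations, cln2 rad14.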

Test [5] is described as follows: NCI Yeast Anticancer Drug Screen. Data for the bub3 strain (AID 167). The note with it: S. cerevisiae bub3 mutant strain, at 50.0 µM, hits give high values. The method, boiled down:
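Yeast carrying a defined mutation is treated with each compound, and growth is compared with that of vehicle-exposed cells to give inhibition.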

The nature of test [6]: NCI Yeast Anticancer Drug Screen. Data for the mlh1 rad18 strain (AID 175). Conditions: S. cerevisiae mlh1 rad18 strain growth inhibition; at 50.0 µM; hits give high values. Summed up: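 Cells of a genetically altered yeast strain, deficient in DNA damage repair, were treated with compound. Their growth was then compared with that of vehicle-treated cultures to give inhibition.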

Molecules are shown by their SMILES. This is part of a sample that, as a whole, favours compounds with a hit. Of some 79,000 tested, about 15% had one in any assay. Values without a mark were called inactive. Calls of active or inactive are those of the source. No stated cut-off is given here; in the data, active means growth inhibition above about 70%; inactive means the rest.

As for `CCOc1ccc(-n2c(=O)c(N=Nc3ccccc3Cl)c(O)n(-c3ccc(Br)cc3)c2=S)cc1`, the growth inhibition was 38.5% in test [1]; 17.9% in test [2]; 52.1% in test [3]; 12.7% in test [4]; -11.7% in test [5]; 5.8% in test [6].

Consider `C1CCCC2(CCC1)OCCO2`, for which the growth inhibition in test [1] was 0.7%; in test [2] it was 10.4%; in test [3] it was -4.05%; in test [4], -9.55%; in test [5] it was 17.1%; in test [6], 1.65%.

Turning to `Cc1cc(C)c2ccc(=O)[nH]c2n1`, the growth inhibition is -2.8% in test [1]; -9% in test [2]; 2.6% in test [3]; -3.05% in test [4]; 8.75% in test [5]; 8.2% in test [6].

`CC1C(O)CCC2C1(C)CCC1C2(C)CCC2(C)C3CC(C)(C)CCC3(C)CCC12C` (stereo not drawn): the growth inhibition in test [1] was -4.9%; in test [2], -3.3%; in test [3], 12.4%; in test [4] it was -10.1%; in test [5], 5.75%; in test [6], -6.75%.

Take `CC(C)(C)c1ccc(OC(=O)NCCCCCCNC(=O)Oc2ccc(C(C)(C)C)cc2)cc1`: the growth inhibition in test [1] was -5.65%; in test [2] it was 23.9%; in test [3], 4.8%; in test [4] it was 92.3% (active); in test [5] it was -2.85%; in test [6] it was -8.5%.

Turning to `COC(=O)Cc1ccccc1-n1nccc1S(C)=O` (stereo not drawn), the growth inhibition in test [1] was 10.2%; in test [2] it was -5.05%; in test [3] it was 14.3%; in test [4], -7.65%; in test [5], 8.6%; in test [6], 7.45%.

In the case of `CCOc1ccc(N=c2ccn3ccccc3c2)cc1`, the growth inhibition was -2.05% in test [1]; -10.3% in test [2]; -24.2% in test [3]; -24.4% in test [4]; 8.75% in test [5]; -28.5% in test [6].

As to `O=C1NC(=O)C(=O)N1`, the growth inhibition in test [1] was 25.8%; in test [2], 13.4%; in test [3] it was 8.65%; in test [4] it was 16.4%; in test [5] it was 27.8%; in test [6], -1.8%.

`N=C(N)N1CCC(N2CCOCC2)CC1`: the growth inhibition in test [1] was 14.7%; in test [2] it was -18.4%; in test [3], -12.6%; in test [4] it was -24.4%; in test [5] it was 4.75%; in test [6], -52.5%.

Regarding `Clc1ccc(SCCCCSc2ccc(Cl)cc2)cc1`, the growth inhibition in test [1] was 8.05%; in test [2] it was -6.7%; in test [3], 7.7%; in test [4], -3.45%; in test [5], 10.8%; in test [6], 10.8%.

As for `NC(=O)CSc1ccccc1`, the growth inhibition is 8% in test [1]; 2.1% in test [2]; 9.8% in test [3]; 10.1% in test [4]; -4.5% in test [5]; -8.6% in test [6].

With `O=P(O)(Cc1ccccc1)OCC1(O)OCC(O)C(O)C1O` (stereo not drawn), the growth inhibition in test [1] is -16.1%; in test [2], -6.35%; in test [3], -28.6%; in test [4], 12.7%; in test [5] it was -19.8%; in test [6], -23.2%.

Turning to `CCCCCCCCCC1=C(C#N)C(=O)OCCN1C`, the growth inhibition in test [1] was -12.9%; in test [2] it was -2.7%; in test [3], 0.05%; in test [4], -22.1%; in test [5], -11.4%; in test [6], 3.6%.

Consider `Cc1cccc(C)c1Nc1n[nH]c(=S)s1`, for which the growth inhibition in test [1] was 18.3%; in test [2] it was 33.8%; in test [3], 45.5%; in test [4], 0.8%; in test [5], 44.5%; in test [6], 13.9%.

Turning to `O=C(OCC(OC(=O)c1ccccc1)C(OC(=O)c1ccccc1)C(OC(=O)c1ccccc1)c1nn[nH]n1)c1ccccc1` (stereo not drawn), the growth inhibition in test [1] is 73% (active); in test [2], 88.4% (active); in test [3] it was 59.4%; in test [4], 86.9% (active); in test [5], 85.2% (active); in test [6] it was 80.5% (active).

`CCOC(=O)/C(=C\c1ccc[nH]1)C(=O)c1ccccc1`: the growth inhibition is 48% in test [1]; -5.9% in test [2]; 5% in test [3]; 27.6% in test [4]; 20.1% in test [5]; 9.05% in test [6].

As to `CCCCCCCCCCCCCCCCSC1=C(Cl)C(=O)C(OC)=C(OC)C1=O`, the growth inhibition in test [1] is 25.6%; in test [2], -4.7%; in test [3], 21.1%; in test [4], -26%; in test [5] it was 0.25%; in test [6], 9.4%.

Take `O=C(CN1C(=O)c2ccccc2C1=O)NC(Cc1ccccc1)C(=O)O` (stereo not drawn): the growth inhibition in test [1] is 7.85%; in test [2], -6.9%; in test [3], -16.9%; in test [4], -12.5%; in test [5], 10.1%; in test [6], -9.65%.

Turning to `Cc1c(C)c(C)c(CNNC(=S)Nc2cccc(Cl)c2)c(C)c1C`, the growth inhibition was -6.35% in test [1]; 5.7% in test [2]; -1.35% in test [3]; -3.45% in test [4]; -3.5% in test [5]; 21.1% in test [6].

Take `CN(C)c1ncnc2c1ncn2CC(O)CN` (stereo not drawn): the growth inhibition in test [1] is -7.9%; in test [2] it was -8.65%; in test [3] it was -15.8%; in test [4], 4.4%; in test [5], 5.4%; in test [6], -17.2%.

Take `NC(CSS(=O)(=O)O)=NCCSS(=O)(=O)O`: the growth inhibition is -20.4% in test [1]; -12.4% in test [2]; -3.45% in test [3]; 7.45% in test [4]; -2.4% in test [5]; 3.95% in test [6].

In the case of `O=C(O)C(Cc1ccsc1)C(=O)O`, the growth inhibition in test [1] was -10.1%; in test [2], 1.1%; in test [3] it was -6.6%; in test [4], -17%; in test [5] it was -6.45%; in test [6], 12.4%.

As for `Cc1cc(C)c(C#[N+][O-])c(C)c1C#[N+][O-]`, the growth inhibition was 5.9% in test [1]; 8.1% in test [2]; -5.8% in test [3]; 13.7% in test [4]; -1.1% in test [5]; 15.4% in test [6].

As to `CC(C)CNC(=O)c1ccccc1`, the growth inhibition in test [1] was 0.45%; in test [2], 5.1%; in test [3] it was -1.6%; in test [4], -3.2%; in test [5], 0.5%; in test [6], -4.65%.

On to `CCCCCCCCCCCCNC(=S)N/N=C/c1ccc(OC)cc1`, for which the growth inhibition in test [1] was -19.1%; in test [2], -10.5%; in test [3] it was -16.8%; in test [4] it was 13.3%; in test [5] it was -8.4%; in test [6], -28.2%.

As to `O=C(NNC(=S)Nc1ccc(S(=O)(=O)N2CCCCC2)cc1)c1ccncc1`, the growth inhibition in test [1] was 5.25%; in test [2], 11.1%; in test [3], 33.5%; in test [4], 4.2%; in test [5], 33%; in test [6] it was 46%.

Regarding `CCC1(O)CCCCC1`, the growth inhibition in test [1] was -16.4%; in test [2], -23.4%; in test [3], -30.1%; in test [4], -37.9%; in test [5], -18.6%; in test [6] it was -21.7%.

As for `N#CC(CC(=O)c1ccccc1)c1ccccc1` (stereo not drawn), the growth inhibition is -10.3% in test [1]; 4.95% in test [2]; -18.9% in test [3]; -28.9% in test [4]; -14.3% in test [5]; -7.05% in test [6].

For `COc1cc(C2OC[C@@H]3C(=O)OC[C@H]23)cc(O)c1OC` (stereo partly drawn), the growth inhibition was 3.35% in test [1]; -1.6% in test [2]; -33.1% in test [3]; -13.3% in test [4]; -38.8% in test [5]; -23.7% in test [6].

With `Cc1ccc(Nc2nnc(-c3ccc4c(c3)OCO4)o2)c(C)c1`, the growth inhibition was 22.8% in test [1]; 1.6% in test [2]; -4.4% in test [3]; -2.15% in test [4]; -4% in test [5]; 14.8% in test [6].

As to `CC(C)(C)C(OC(=O)Cc1ccccc1)c1ccc2c(c1)OCO2` (stereo not drawn), the growth inhibition in test [1] was -9.05%; in test [2] it was -2.7%; in test [3] it was 2%; in test [4], -3.25%; in test [5], 51.4%; in test [6] it was -12.1%.

Regarding `CCCNc1ccc2c(c1)C(=O)c1ccccc1-2`, the growth inhibition in test [1] is -3.5%; in test [2], -1.1%; in test [3], -0.15%; in test [4] it was -6.2%; in test [5] it was -0.65%; in test [6], -1.8%.

For the compound `Cc1cc(C)c(NC(=O)Nc2ccc(C(Cl)(Cl)Cl)cc2)c(C)c1`, the growth inhibition is 4.9% in test [1]; 11.5% in test [2]; 8.8% in test [3]; 7% in test [4]; 2.9% in test [5]; 2.8% in test [6].

As to `CC(C)C(=O)N(C(C)C)C(C)C`, the growth inhibition in test [1] was 25.2%; in test [2], 12.5%; in test [3], 8.5%; in test [4], -21.6%; in test [5], -0.55%; in test [6], 38%.

In the case of `CC(C)c1cccc(C(C)C)c1NC(=O)/C(Cc1nc2ccc(Cl)cc2[nH]c1=O)=N\NC(=O)C[N+](C)(C)C`, the growth inhibition was 17.7% in test [1]; 16.2% in test [2]; -12.3% in test [3]; 25.7% in test [4]; 26.9% in test [5]; 22.7% in test [6].

In the case of `Cn1cnc([N+](=O)[O-])c1Cl`, the growth inhibition in test [1] was 43.4%; in test [2], -3.6%; in test [3], -2.2%; in test [4], -7.55%; in test [5], 19.2%; in test [6] it was -1.1%.

In the case of `CCCCN(CCCC)C1(c2ccccc2)OC(c2ccccc2)=CC1=O` (stereo not drawn), the growth inhibition is 1.45% in test [1]; 5.75% in test [2]; -0.55% in test [3]; -10.5% in test [4]; 2.8% in test [5]; 20.6% in test [6].

For the compound `CN(/C=C1\CCCCC1=O)c1ccccc1`, the growth inhibition in test [1] was -4.35%; in test [2] it was -17.2%; in test [3], -35.4%; in test [4], -14.4%; in test [5] it was -22.2%; in test [6], -7%.
